# Experimental data reported in PubChem BioAssay AID1285 (Columbia University Molecular Screening Center, 2008).
# The campaign covered roughly 190,000 compounds. About 1,600 (0.84%) were called active. This is one part of a sample in which actives are shown more often than they occur. Values without a mark were called inactive.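 How the source made its calls: active means inhibition above a set limit, derived from the sample mean plus 3 SD (cut at about 45% in these data); inconclusive means one replicate passes the limit while the other fails; inactive means the rest.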
# Assay: inhibitors of APP translation via 5'UTR reporter, primary screen, APP 5'UTR luciferase, SH-SY5Y cells (AID 1285)
# Details: SH-SY5Y APP 5'UTR-luciferase reporter, luminescence; at 2 µM; hits give high values
row,Compound,inhibition
1,Cc1ccc2c(c1)C(O)(CC(=O)c1cccc(-n3cccc3)c1)C(=O)N2 (stereo unspecified),-4.6%
2,CCCN=C1NC(=O)C(CC(=O)NCCc2ccc(OC)c(OC)c2)S1 (stereo unspecified),74.7% (active)
3,O=C(O)COc1ccc(-c2nccc(-c3cccs3)n2)cc1,69% (active)
4,COc1ccccc1C1C2=C(COC2=O)Nc2cc3c(cc21)OCO3 (stereo unspecified),94.5% (active)
5,COc1cc(/C=N\NC(=O)c2nonc2N)c(OC)cc1Br,1%
6,COc1cc2c(cc1OC)CN(C(=O)c1cc(=O)c3ccccc3o1)CC2,13.7%
7,CC(=O)c1ccc(Oc2cc(C)nc(-n3nc(C)cc3C)n2)cc1,93.7% (active)
8,OCCC1CN(Cc2ccc3nsnc3c2)CCN1C1CCCCC1 (stereo unspecified),0.3%
9,CN1CCC(=NNC(=O)c2ccc(N(Cc3ccc(Cl)cc3)S(C)(=O)=O)cc2)CC1,-0.2%
10,Cc1cc(C)c(S(=O)(=O)N2CCOCC2)cc1C,10.3%
11,Cc1nc2ccc(C(=O)O)cc2[nH]1,4.6%
12,CC1(C)CC(=O)c2cnc3nc4ccccc4n3c2C1,-8.9%
13,O=C(COc1cc(Cl)c(Cl)cc1Cl)NC(=O)NC1CCCC1,45.2% (active)
14,CCCCC(C(=O)OCC(=O)c1ccc(OC)cc1)N1C(=O)c2ccccc2C1=O (stereo unspecified),7.1%
15,COc1ccc(NC(=O)c2nc(-n3nc(C)cc3C)ccc2Cl)cc1Cl,21.2%
16,COc1ccc(NC(=O)/C(Cl)=C(/Cl)S(=O)Cc2ccc(C)cc2)cn1 (stereo unspecified),91.7% (active)
17,COC(=O)CSc1nccc(-c2cccs2)n1,8.1%
18,CCOc1ncccc1C(=O)OCC(=O)NC1CC1,17%
19,Cc1ccc(/C=N\n2c(-c3ccccc3)n[nH]c2=S)s1,-4%
20,Cc1cc(C(=O)NNC(=O)CCC2CCCCC2)c(C)o1,-4%
21,Cc1nnc(-c2ccc(Oc3ccc(C)c(C)c3)c([N+](=O)[O-])c2)o1,11.5%
22,CCOC(=O)N1CCN(S(=O)(=O)c2ccc(C(=O)Nc3ccc(F)cc3F)cc2)CC1,92.2% (active)
23,CCn1c(Cc2ccccc2)nnc1SCC(=O)Nc1ccccc1,-1.3%
24,COc1cccc(/C=N/Nc2ncc(C(F)(F)F)cc2Cl)c1O,80.5% (active)
25,O=C(NCCCN1CCOCC1)c1ccc([N+](=O)[O-])cc1[N+](=O)[O-],-18.1%
26,COc1ccc(CC(=O)NC(C)CCc2ccccc2)cc1 (stereo unspecified),18.8%

row,Compound,inhibition
1,O=C(NNC(=S)Nc1ccccc1)c1cccc(S(=O)(=O)N2CCOCC2)c1,-32.5%
2,CC(Oc1ccccc1)C(=O)NN1Cc2ccccc2C1=N (stereo unspecified),-15%
3,O=C(Nc1ccc(N2CCOCC2)cc1)c1ccc2c(c1)OCO2,-48.7%
4,CCCOC(=O)c1[nH]c2c(c1C)C(=O)CC(c1cc(OC)c(OC)c(OC)c1)C2 (stereo unspecified),-2.1%
5,CCOC(=O)c1cnc(-n2nc(C)cc2C)nc1NNc1cc(C)nc(-c2ccccc2)n1,72.1% (active)
6,Oc1c(CN2CCN(c3ccc(F)cc3)CC2)cc(Cl)c2cccnc12,8.7%
7,CCC(C)(C)NC(=O)C1c2ccccc2Oc2ccccc21,-10.4%
8,N=C1/C(=C/c2cccn2-c2cccc([N+](=O)[O-])c2)C(=O)N=C2SC=CN12,17.8%
9,Cc1ccc(-c2cc(=O)c3ccc(Cl)cc3[nH]2)cc1,-13.4%
10,O=C(COc1ccc(Cl)cc1[N+](=O)[O-])N1CCCCC1,-4%
11,O=C(NCc1ccccc1)C1=C[C@@H](c2ccc(C(F)(F)F)cc2)C[C@@H](OCc2ccc(CO)cc2)O1,-9.6%
12,O=C(Cc1cccs1)N(CC1CCCO1)C1(C(=O)NC2CCCCC2)CCCCC1 (stereo unspecified),-11.4%
13,Cc1ccc(-c2noc(CCC(N)=O)n2)cc1,5.2%
14,O=S(=O)(NCCc1ccncc1)c1ccccc1,16.4%
15,Cc1ccc(CNC(=O)C2CC(=O)N(C3CCCCCCC3)C2)cc1 (stereo unspecified),-17.8%
16,O=C(NCc1ccc2c(c1)OCO2)c1ccc2c(c1)C(=O)N(CC1CCCO1)C2=O (stereo unspecified),3.9%
17,C/C(Cn1nnc2ccccc21)=N\OC(=O)c1cc(F)c(F)cc1Cl,-4.6%
18,COc1ccc(CCNS(=O)(=O)c2ccc(C(=O)NCc3ccco3)cc2)cc1OC,-8.6%
19,O=C1c2cccc3c([N+](=O)[O-])ccc(c23)C(=O)N1CC1CCCO1 (stereo unspecified),53% (active)
20,CCCn1c(N)c(C(=O)CSc2nc3ccccc3c(=O)n2-c2ccc(OC)cc2)c(=O)[nH]c1=O,-3.9%
21,COc1cc2c(cc1OC)CN(C(=O)c1ccc(S(=O)(=O)N3CCCCCC3)cc1)CC2,-6.7%
22,C[N+]1(CC(O)COc2ccccc2)CCN(C(=O)c2ccc([N+](=O)[O-])cc2)CC1 (stereo unspecified),0.3%
23,CCC(C)(C)c1ccc(Oc2ccc(NC(=O)COC(=O)C3=COCCO3)cc2)cc1,45.6% (active)
24,Cc1cc2c(c(=O)n1Cc1ccco1)C(c1ccccc1)C(C#N)=C(N)O2 (stereo unspecified),-7.5%
25,C[C@@H]1C[C@@H]2O[C@H]2/C=C\C=C\C(=O)Cc2c(Cl)c(O)cc(O)c2C(=O)O1,95% (active)
26,CC1CC(C)CN(C(=O)CSc2ccsc2[N+](=O)[O-])C1 (stereo unspecified),-3.7%

row,Compound,inhibition
1,COCCn1c(C)cc(C2=NNC(=Nc3ccc(F)cc3)SC2)c1C,-82.3%
2,CC(C)(C)c1ccc(Oc2ccc(N)cc2)cc1,84.4% (active)
3,C/C(=C\c1ccccc1)C1NC(=O)c2c(sc3c2CCCC3)N1 (stereo unspecified),14.6%
4,O=c1nc(N/N=C/c2ccco2)cn[nH]1,12.4%
5,CCn1c(CNC(=O)c2ccco2)nnc1SCC(=O)Nc1cccc(F)c1,-10%
6,Cc1cc(N2CCN(C)CC2)nc2ccc(NC(=S)N3CCOCC3)cc12,-5.6%
7,COc1ccc(O)c(C(=O)c2cnc3c(c2)c(-c2ccc(F)cc2)c(C#N)c(=O)n3C)c1,-3.8%
8,CN1CCCN(C(=O)C2CCCCC2)CC1,4.4%
9,Cc1cc(C(C)(C)C)cc(S(=O)(=O)Nc2ccc(C(=O)O)cc2)c1C,2.7%
10,CCCC(=O)Nc1nc2ccc(NC(=O)c3c(F)c(F)c(OC)c(F)c3F)cc2s1,88.8% (active)
11,Cc1nn(C)cc1/C=N/NC(=O)c1sc2ccccc2c1Cl,55.6% (active)
12,O=C1/C(=C\c2cccnc2)CN(Cc2ccccc2)C/C1=C\c1cccnc1,97.1% (active)
13,O=[N+]([O-])c1cccc(/C([O-])=C(/C(=S)Nc2ccccc2F)[n+]2ccccc2)c1,-11.7%
14,CC(C)N1CCC(=NNc2ccc([N+](=O)[O-])cc2S(=O)(=O)N2CCOCC2)CC1,16.2%
15,COc1cccc(/C=N/NC(=O)c2[nH]nc3c2CCc2ccccc2-3)c1O,79.7% (active)
16,O=C(Nc1ccnc(-c2ccncc2)n1)c1cccs1,5.8%
17,Cc1ccc(CCN2CC(C(=O)O)CC2=O)cc1 (stereo unspecified),-6.2%
18,CCOC(=O)c1c(NC(=O)C2CC=CCC2C(=O)O)sc(C)c1CC (stereo unspecified),-12.9%
19,COc1ccc(C(=O)Nc2ccc(F)cc2F)cc1,-131%
20,N#C/C(C(=O)N1CCOCC1)=C1/SC(Cc2ccc(F)cc2)C(=O)N1c1ccccc1 (stereo unspecified),56.6% (active)
21,O=C(N/N=C/c1ccc2c(c1)OCO2)c1ccc(Cn2cc([N+](=O)[O-])cn2)o1,-17.9%
22,Cc1[nH]c2ccccc2c1-c1ccc(Cl)nn1,5.5%
23,N#CC1=C(N)Oc2c(sc3ccccc23)C1c1ccco1 (stereo unspecified),56.2% (active)
24,O=C(CC1SC(=Nc2ccccc2F)N(CCN2CCOCC2)C1=O)Nc1ccc(F)cc1F (stereo unspecified),-19.1%
25,Clc1ccc(N/N=C/c2cccs2)nn1,-17.2%
26,O=C(/C=C/c1ccc(N2CCOCC2)cc1)c1ccccc1,-140%

row,Compound,inhibition
1,CC1=NCCN1S(=O)(=O)c1cccc([N+](=O)[O-])c1,11.4%
2,Cc1cc(C)n(-c2cc(Oc3ccccc3)ncn2)n1,-14.1%
3,Cn1c(CCC(=O)Nc2ccccc2F)nnc1SCC(=O)Nc1ccccc1Cl,-2.1%
4,COc1ccc(NC(=O)COC(=O)CNC(=O)C2CCCCC2)cc1,-10.5%
5,COc1ccc(Cc2n[nH]c(=S)n2NC(=O)Nc2ccc(C)cc2)cc1,-47.2%
6,Cc1ccc(/C=N/NC(=O)COc2ccccc2-c2ccccc2)cc1,97% (active)
7,O=C(CCC(=O)c1cccs1)NC1CCCCCC1,-18.6%
8,CN1CCN(C(=O)/C(=C\c2cccs2)NC(=O)c2cccs2)CC1,-8.2%
9,COC(=O)CSc1ncnc2c1cnn2-c1ccc(C)cc1C,-3.9%
10,O=C(COc1cc(Cl)c(Cl)cc1Cl)NCCc1ccccn1,1.4%
11,O=C(COc1ccc(NC(=O)c2ccccc2[N+](=O)[O-])cc1)c1ccc(F)cc1,-3.2%
12,Cc1ccc(C2CC(=O)NC(SCC(=O)OCc3ccccc3)=C2C#N)o1 (stereo unspecified),18%
13,COc1ccc(CCNC(=O)CC2SC(=Nc3cc(C)cc(C)c3)NC2=O)cc1OC (stereo unspecified),2.9%
14,COCCOC(=O)C1=C(C)NC(=O)CC1c1cc2c(cc1Br)OCO2 (stereo unspecified),3.7%
15,Cc1ccnc(NS(=O)(=O)c2ccc(NC(=O)c3ccc(S(=O)(=O)N4CCOCC4)cc3)cc2)n1,5.8%
16,Cc1ccc(S(=O)(=O)N(C)c2ccc(OCC(=O)NC3=NCCS3)cc2)cc1,-2.9%
17,O=C(CC(NC(=O)c1ccccc1)c1ccccc1)Nc1ccc(F)c(F)c1 (stereo unspecified),24.2%
18,CCN(CC)CCCSc1nc2ccccc2s1,-15.1%
19,O=C(CSc1nc2ccc(Nc3nc(N4CCOCC4)nc(N4CCOCC4)n3)cc2s1)NCc1ccco1,-2.6%
20,C/C(=N\NC(=O)Cc1ccc(F)cc1)c1ccc(F)cc1,10.7%
21,Cc1ccc(C(=O)OC2CCCN(C)C2)cc1 (stereo unspecified),5.1%
22,O=C(c1snnc1-c1ccccc1)N1CCOCC1,-16.4%
23,COC(=O)C1=C(C)NC(=O)CC1c1ccccc1OC (stereo unspecified),-15.8%
